Assay outcomes from PubChem BioAssay.
PNC assembly inh = inhibitors of perinucleolar compartment assembly; PC3M PTB-GFP, PNC prevalence imaging, 16 h; active compounds read low; activity change (PNC), negative = inhibition, % at 10 µM; 140,000 compounds, 3.1% hits;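 active = readout at or below -70, meaning at least 70% loss of cells showing the perinucleolar compartment, a nuclear body marking cancer cells; inconclusive = readout between -30 and a set limit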;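 also: plate controls were DMSO wells for no effect and camptothecin positive control wells for full effect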
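PC3M cells stably expressing PTB-GFP, 750–1000 cells/well, treated 16 h at 37 °C with compound (23 nl of library stock), in duplicate. After paraformaldehyde fixation and Hoechst stain, imaged at 20x; PNC prevalence scored by image analysis.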
IMPase inh = cell-permeable inhibitors of inositol monophosphatase (IMPase); CHO-M1 cells, IP1 accumulation, HTRF TR-FRET ratio; inhibition (IP1 accumulation), % at 46.1 µM; 120,000 tested, under 10 active; active = well fitted curve in the direction sought with a large enough effect in the signal ratio, not every such curve was filed as active; inconclusive = small, poorly fitted or top-dose-only effect, or a change in a side signal; inactive = no such curve, though single readings can be large or run the other way; the % refers to the signal ratio;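 also: cells stimulated with carbachol in lithium chloride buffer; plate controls were DMSO basal wells for no effect and reference inhibitor wells for full effect; higher means more IMPase inhibition seen as more IP1 and lower FRET ratio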
Target sequence (P97697 whole entry, looked up): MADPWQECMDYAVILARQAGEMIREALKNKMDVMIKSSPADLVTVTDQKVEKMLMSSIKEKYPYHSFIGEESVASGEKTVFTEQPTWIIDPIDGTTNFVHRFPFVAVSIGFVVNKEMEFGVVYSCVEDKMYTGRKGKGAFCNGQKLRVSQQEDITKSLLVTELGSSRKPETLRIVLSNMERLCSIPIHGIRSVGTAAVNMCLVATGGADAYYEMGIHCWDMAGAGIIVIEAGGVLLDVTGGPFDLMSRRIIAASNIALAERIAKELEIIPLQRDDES
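Seeded CHO-M1 cells were dosed with compound at up to 46 uM, stimulated with carbachol for 30 min, then lysed in IP-One detection reagents. Higher IP1 lowers the TR-FRET signal.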
LMNA splice mod = modulators of lamin A splicing. HeLa LMNA splicing GFP/RFP minigene ratio, 48 h. Potency, µM (highest dose often 46.1 µM), for inactives: top-dose ratio change, negative = inhibition, usual class: inhibitors. 200,000 compounds, 0.01% hits; active = well fitted inhibition curve with a large enough effect in the signal ratio, with a control signal flat, not every such curve was filed as active; inconclusive = small, poorly fitted or top-dose-only effect, or effect the other way, or a change in a side signal; the % refers to the signal ratio; also: potency is read from the fitted curve at half-maximal effect
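S3 HeLa stable clones carrying a lamin A-EGFP splicing minigene plus DsRed2 were seeded at 600 cells/well in Opti-MEM with 2% FBS, pin-dosed and incubated 48 h at 37°C. Acumen cytometry (488 nm) gave the GFP/RFP total-intensity ratio.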
HPGD inh = inhibitors of human 15-hydroxyprostaglandin dehydrogenase (HPGD) | P15428 | purified HPGD, NADH fluorescence kinetic, PGE2 substrate | Potency, µM, without a hit: at the top dose activity change, negative = inhibition, usual class: inhibitors | 150,000 compounds, 4.3% hits; also: potency is read from the fitted curve at half-maximal effect
Target sequence (P15428 whole entry, looked up): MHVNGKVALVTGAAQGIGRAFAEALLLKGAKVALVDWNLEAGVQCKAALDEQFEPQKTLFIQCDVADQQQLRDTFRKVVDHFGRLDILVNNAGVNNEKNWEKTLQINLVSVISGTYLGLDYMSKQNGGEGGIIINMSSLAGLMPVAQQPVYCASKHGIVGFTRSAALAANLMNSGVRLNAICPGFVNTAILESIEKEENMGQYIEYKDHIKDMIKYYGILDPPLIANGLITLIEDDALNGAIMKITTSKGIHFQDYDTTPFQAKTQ
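NADH formation kinetics: reaction with 30 uM PGE2 and 1 mM NAD+ (final), 20 nM enzyme, Tris-HCl pH 8 with Tween 20, after 15 min compound preincubation at room temperature. Fluorescence change, last versus first of five reads.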
ALDH1A1 inh = ALDH1A1 (human) enzyme inhibition | Purified ALDH1A1, NADH fluorescence, propionaldehyde substrate | Potency, µM (titrated, usually from 75.3 µM), without a hit: at the top dose activity, negative = inhibition, hits mostly inhibitors | P00352 | 220,000 compounds, 7.3% hits;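 also: potency is read from the fitted curve at half-maximal effect; plate controls were no enzyme wells and a reference inhibitor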
KinaseGlo FLuc = Kinase-Glo luciferase inhibition (counter-screen). Q27757. Kinase-Glo luciferase, ATP luminescence, 8 min. Potency, µM (titrated, usually from 38.3 µM), for the others: top-dose activity change, negative = inhibition, hits mostly inhibitors. 200,000 compounds, 0.28% hits. AID 1379; active = well fitted inhibition curve with a large enough effect; inconclusive = small, poorly fitted or top-dose-only effect; also: potency is read from the fitted curve at half-maximal effect; nearly all actives have a fitted effect of over 60% in size
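Kinase-Glo luciferase light output from ATP and luciferin was measured with 10 uM ATP, within the enzyme's linear range. Buffer: 50 mM imidazole pH 7.2, 50 mM KCl, 7 mM MgCl2, 0.01% Tween 20, 0.05% BSA; luminescence read after 8 min at ambient temperature.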
* hit, by the source's call; [ ] = another dose, or the depositor's remark. A selection: hits, their analogues and other compounds. The true share with any hit is near 10%. Unless noted, calls follow the shape of the dose curve; as a rule, active = well fitted inhibition curve with a large enough effect (not every such curve was filed as active); inconclusive = small, poorly fitted or top-dose-only effect, or another doubt; inactive = no such curve, though single readings can be large or run the other way. Unless noted, % is scaled to controls: 0 for no effect and ±100 for the full control effect.

`CCCn1c2ccccc2c2nnc(SCC(=O)Nc3cc(C)on3)nc21` gave PNC assembly inh -18, IMPase inh -5, LMNA splice mod -2%, HPGD inh -10%, ALDH1A1 inh inconclusive and KinaseGlo FLuc -2%.
Screening CC#CCOCC/C=C1/c2ccccc2C(OC)C1C (stereo not given) returned ALDH1A1 inh -8%[13.5 µM].
For NC(N)=N/N=C(/c1ccccc1)c1ccc(O)cc1O the results were HPGD inh -4%, ALDH1A1 inh -2%[13.5 µM] and KinaseGlo FLuc 0%[7.66 µM].
CC[n+]1c(/C=C/c2ccc(N(C)C)cc2)ccc2ccccc21 was read as PNC assembly inh inconclusive, LMNA splice mod inconclusive, HPGD inh -25%, ALDH1A1 inh inconclusive and KinaseGlo FLuc 8.9µM*.
`O=C(Cc1cccs1)NC1C(=O)N2C(C(=O)[O-])=C(C[n+]3ccccc3)CSC12` (stereo not given) gave LMNA splice mod inconclusive, HPGD inh 32µM*, ALDH1A1 inh 28µM* and KinaseGlo FLuc -14%.
For COc1ccc2c(c1)O[C@@H](c1ccc3c(c1)OCO3)[C@H](OC(=O)NCc1ccc3c(c1)OCO3)C2=O the results were HPGD inh -7%, ALDH1A1 inh -6% and KinaseGlo FLuc 0%.
`COCCNC(=O)CSc1nc2cc(OC)c(OC)cc2c(=O)n1Cc1ccco1` gave PNC assembly inh inconclusive, IMPase inh 13, LMNA splice mod 0%, HPGD inh -14%, ALDH1A1 inh 2.2µM* and KinaseGlo FLuc -8%.
`O=C(c1ccccc1)c1cc(-c2ccccc2)on1` gave PNC assembly inh 23, IMPase inh 5, LMNA splice mod -8%, HPGD inh inconclusive, ALDH1A1 inh inconclusive and KinaseGlo FLuc 11µM*.
For CN(C)c1ccc(C(=S)N2CCOCC2)cc1 the results were PNC assembly inh -19, IMPase inh 10, LMNA splice mod 8%, HPGD inh -16%, ALDH1A1 inh inconclusive and KinaseGlo FLuc -2%.
Cc1ccccc1C(=O)Nc1ccc(Br)c(C)n1 was read as PNC assembly inh -107*, IMPase inh 4, LMNA splice mod 8%, HPGD inh -20%, ALDH1A1 inh inconclusive and KinaseGlo FLuc -26%.
`CN(C)c1ccc(NC(=O)CN2C(=O)c3ccccc3Sc3ccc(C(=O)N4CCCC4)cc32)cc1` gave LMNA splice mod -12%[46 µM].
`COc1cnc(SCc2ccc(Cl)cc2Cl)nc1Cl` gave PNC assembly inh 17, IMPase inh 7, LMNA splice mod inconclusive, HPGD inh 18µM*, ALDH1A1 inh 7.1µM* and KinaseGlo FLuc -7%.
`COc1ccccc1NC(=O)c1sc2nc3n(c(=O)c2c1C)N=C(c1cccc(Br)c1)CS3` gave LMNA splice mod 8%[46 µM].
Screening Cc1ccc2nsnc2c1S(=O)(=O)N(Cc1ccco1)Cc1cc2ccc(C)c(C)c2[nH]c1=O returned PNC assembly inh -82*, IMPase inh 6, LMNA splice mod 10%, HPGD inh -15%, ALDH1A1 inh inconclusive and KinaseGlo FLuc 8%.
`O=C(O)CN=C1NC2(CCCCC2)Cc2ccccc21` gave PNC assembly inh -100*, IMPase inh 4, LMNA splice mod -9%, HPGD inh -13%, ALDH1A1 inh 8% and KinaseGlo FLuc 1%.
`C[C@H]1CCCC=CC2C[C@H](OC(=O)CN(C)C)C[C@@H]2[C@@H](O)/C=C\C(=O)O1` (stereo not given in full) gave HPGD inh 1%, ALDH1A1 inh -8%[13.5 µM] and KinaseGlo FLuc -3%[7.66 µM].
Screening COc1cccc(CC2(CO)CCCN(Cc3ccc(C)s3)C2)c1 (stereo not given) returned ALDH1A1 inh 4%.
Cc1c(Cl)cccc1NC(=O)CC1SCCNC1=O (stereo not given) was read as PNC assembly inh -10, IMPase inh 1, LMNA splice mod -6%, HPGD inh -1%, ALDH1A1 inh 0% and KinaseGlo FLuc 4%.
For CSc1nc(=S)c2[nH]c(=S)[nH]c2[nH]1 the results were ALDH1A1 inh 1.4µM*.
Screening O=C(NCc1ccco1)C(=O)NCC1OCCCN1S(=O)(=O)c1ccc(Cl)cc1 (stereo not given) returned LMNA splice mod inconclusive, ALDH1A1 inh inconclusive and KinaseGlo FLuc 6%.
COC(=O)CNC(=O)C(C)NC(=O)OCc1ccccc1 (stereo not given) was read as PNC assembly inh -127*, IMPase inh 1, LMNA splice mod 7%, HPGD inh -1%, ALDH1A1 inh 14% and KinaseGlo FLuc -2%.
Screening COc1ccccc1N1CCN(CCCNC(=O)c2nnc(Cc3c(F)cccc3Cl)o2)CC1 returned IMPase inh 3.
For O=C(Nc1nc2ccccc2s1)c1cnccn1 the results were PNC assembly inh -10, IMPase inh 1, LMNA splice mod 5%, HPGD inh -16%, ALDH1A1 inh -10% and KinaseGlo FLuc 7.9µM*.
Screening CCCC(=O)c1ccc(N2CCC(C)CC2)c(F)c1 returned PNC assembly inh 8, LMNA splice mod 5%, HPGD inh 14µM*, ALDH1A1 inh 4% and KinaseGlo FLuc -1%.
For c1ccc(C(CCN2CC3CCC(CC3)C2)c2ccccc2)cc1 the results were HPGD inh -6%, ALDH1A1 inh 1%[13.5 µM] and KinaseGlo FLuc 2%[7.66 µM].
`Cc1csc(/C(C#N)=N/O)n1` gave PNC assembly inh -25, IMPase inh 3, LMNA splice mod -2%, HPGD inh -29%, ALDH1A1 inh -16% and KinaseGlo FLuc -4%.
Screening CCOC(=O)c1cc(NC(=O)COC)ccc1O returned ALDH1A1 inh -4% and KinaseGlo FLuc -5%.
Screening NNC(=O)/C=C/c1ccc(Cl)cc1Cl returned LMNA splice mod -17%[46 µM], ALDH1A1 inh 13µM* and KinaseGlo FLuc 5%.
Cc1c(Cc2ccccc2)sc(/N=C/c2ccc3ccccc3c2)c1C(N)=O was read as PNC assembly inh -103*, IMPase inh 2, LMNA splice mod inconclusive, HPGD inh inconclusive, ALDH1A1 inh inconclusive and KinaseGlo FLuc 1%.
